Measured values published in PubChem BioAssay.
The source made the active and inactive calls. Unless noted, no rule for the calls is given here.

Columns and labels:
[1] = HepG2 liver cancer cell viability effects, profiling panel, resazurin fluorescence, 24 h, PK04 Diversity Set (AID 1172); conditions: higher = more signal; also: test concentration not given here
[2] = basal S. cerevisiae growth modulation, no modifier, primary screen, OD600, strain BY4716, 24 h, basal condition (AID 1173); conditions: OD600, 24 h, higher = more signal, called active from +8 up or from −8 down
[3] = MM1S myeloma cell viability, profiling panel, resazurin fluorescence, basal, 24 h, PK04 Diversity Set (AID 1174); conditions: higher = more signal, called active from +8 up or from −8 down;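 also: MM1S multiple myeloma cell line; test concentration not given here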
[4] = target: Dihydroorotate dehydrogenase (quinone), mitochondrial (Plasmodium falciparum (isolate 3D7)) (UniProt Q08210); assay: PfDHODH enzyme inhibitors, primary screen, biochemical, C-terminal His tag, absorbance 600 nm (AID 1175); conditions: DCIP absorbance 600 nm, higher = more signal, called active from +8 up or from −8 down;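 also: recombinant parasite enzyme with a five histidine tag at its C terminus; test concentration not given here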
Chain of Dihydroorotate dehydrogenase (quinone), mitochondrial (Plasmodium falciparum (isolate 3D7)) (Q08210 whole entry, looked up): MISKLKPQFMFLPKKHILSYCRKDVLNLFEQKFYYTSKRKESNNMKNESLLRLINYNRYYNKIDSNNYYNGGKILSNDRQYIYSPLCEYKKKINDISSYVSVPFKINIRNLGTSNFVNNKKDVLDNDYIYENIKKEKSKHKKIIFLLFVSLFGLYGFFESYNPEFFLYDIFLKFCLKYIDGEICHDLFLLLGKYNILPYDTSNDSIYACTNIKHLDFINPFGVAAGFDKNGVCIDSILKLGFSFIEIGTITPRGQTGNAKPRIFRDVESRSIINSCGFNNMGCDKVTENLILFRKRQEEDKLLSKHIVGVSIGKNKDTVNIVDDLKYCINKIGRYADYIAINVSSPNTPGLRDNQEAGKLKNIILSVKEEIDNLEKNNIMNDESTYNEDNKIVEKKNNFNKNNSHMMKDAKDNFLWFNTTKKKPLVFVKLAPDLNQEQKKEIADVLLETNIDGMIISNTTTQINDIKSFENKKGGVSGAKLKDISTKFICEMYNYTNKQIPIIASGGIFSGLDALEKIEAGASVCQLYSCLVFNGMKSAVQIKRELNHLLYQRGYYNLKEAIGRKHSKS

[5] = P. aeruginosa biofilm formation inhibitors, primary screen, strain PAO1, LB-PBS medium, absorbance 600 nm (AID 1176); also: test concentration not given here; conditions: P. aeruginosa PAO1 growth/biofilm, A600, 12 h; higher = more signal
[6] = S. cerevisiae RM11-1a growth modifiers, primary screen, strain RM11-1a, OD600, basal, 24 h (AID 1177); conditions: OD600, 24 h, higher = more signal, called active from +8 up or from −8 down;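 also: cultures grown under basal conditions with no added stressor; test concentration not given here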
[7] = E. coli acrAB mutant growth effects, primary screen, E. coli filamentation inducers, strain DRC39, OD650, 24 h (AID 1178); conditions: higher = more signal, called active from +8 up or from −8 down;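 also: growth measured as culture turbidity by optical density at 650 nm; test concentration not given here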
[8] = E. coli acrAB mutant growth effects, primary screen, E. coli filamentation inducers, strain DRC39, OD650, 48 h (AID 1179);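 also: screen aims at cell division blockers that make cells filament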; conditions: E. coli DRC39 delta-acrAB growth, higher = more signal, called active from +8 up or from −8 down
[9] = RPMI8226 myeloma cell viability, profiling panel, resazurin fluorescence, basal, 24 h, PK04 Diversity Set (AID 1180); conditions: higher = more signal;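 also: RPMI8826 multiple myeloma cell line at 5000 cells per well; test concentration not given here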
[10] = target: E3 ubiquitin-protein ligase XIAP (Homo sapiens) (UniProt P98170); assay: XIAP binders, primary screen, biophysical, small-molecule microarray, fluorescence 635 nm (AID 1181); conditions: small-molecule microarray binding, higher = more signal;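 also: score merges 667 nm emission and signal to noise over triplicate slides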
Chain of E3 ubiquitin-protein ligase XIAP (Homo sapiens) (P98170 whole entry, looked up): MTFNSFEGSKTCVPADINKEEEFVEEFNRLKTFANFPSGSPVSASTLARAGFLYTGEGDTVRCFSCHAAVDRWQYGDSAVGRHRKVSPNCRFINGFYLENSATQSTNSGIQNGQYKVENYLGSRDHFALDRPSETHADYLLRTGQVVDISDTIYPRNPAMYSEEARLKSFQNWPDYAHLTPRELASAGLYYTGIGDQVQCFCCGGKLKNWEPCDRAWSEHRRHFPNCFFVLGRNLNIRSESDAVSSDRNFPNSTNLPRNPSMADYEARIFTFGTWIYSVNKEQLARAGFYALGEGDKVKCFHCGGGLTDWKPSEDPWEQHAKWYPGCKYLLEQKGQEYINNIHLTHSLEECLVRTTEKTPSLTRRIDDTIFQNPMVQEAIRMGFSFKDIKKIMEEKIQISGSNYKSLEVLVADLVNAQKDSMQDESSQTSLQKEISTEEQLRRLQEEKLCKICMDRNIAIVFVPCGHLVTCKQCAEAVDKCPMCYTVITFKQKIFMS

SMILES | z-score [1] | z-score [2] | z-score [3] | composite z-score [4] | z-score [5] | z-score [6] | z-score [7] | z-score [8] | z-score [9] | composite z-score [10]
CN(C)CCCCNC(=O)[C@H]1C[C@H]2C(=O)N[C@@H](Cc3ccccc3)C(=O)N2[C@H]1c1ccc(O)cc1 | -0.0562 | -0.5 (inactive) | -0.0866 (inactive) | -16.7 (active) | 2.86 (inactive) | 0.466 (inactive) | -0.539 (inactive) | -0.855 (inactive) | -0.0845 | 0.0256
O=C1C[C@@](C(=O)NC2CC2)(c2ccc([N+](=O)[O-])cc2)[C@@H](c2ccc(CO)cc2)N1CC12CC3CC(CC(C3)C1)C2 | -0.494 | -0.369 (inactive) | -2.23 (inactive) | 0.117 (inactive) | -0.273 (inactive) | 0.0982 (inactive) | -0.284 (inactive) | 0.466 (inactive) | -3.25 | 0.0975
COCCCNC(=O)[C@@]1(c2ccc([N+](=O)[O-])cc2)CC(=O)N(CC23CC4CC(CC(C4)C2)C3)[C@@H]1c1ccc(CO)cc1 | -1.04 | -0.67 (inactive) | -1.62 (inactive) | 0.431 (inactive) | 0.981 (inactive) | -0.24 (inactive) | 0.788 (inactive) | 0.351 (inactive) | -1.96 | 0.0374
CC(c1ccccc1)C(O)C1C=CC2C(=O)NC(=O)C2N1Nc1ccccn1 (stereo not given) | -0.987 | 1.34 (inactive) | -0.757 (inactive) | 0.865 (inactive) | 1.33 (inactive) | 1.27 (inactive) | 0.15 (inactive) | 0.226 (inactive) | -0.806 | 0.0049
COCCOC(=O)N1C(=O)[C@@]2(c3cc(C#CCC(C(=O)OC)C(=O)OC)ccc31)[C@H](C(=O)N1CCN(c3ncccn3)CC1)[C@H]1C(=O)O[C@H](c3ccccc3)[C@H](c3ccccc3)N1[C@@H]2c1ccc(OCCO)cc1 | 1.36 | 0.539 (inactive) | 0.724 (inactive) | -0.432 (inactive) | 3.48 (inactive) | 1.84 (inactive) | 0.272 (inactive) | 0.106 (inactive) | 1.32 | 0.0838
COc1ccccc1CN1C(=O)c2ccccc2[C@@H](C(=O)NCCN2CCOCC2)[C@@H]1c1ccc(CO)cc1 | 0.505 | -0.248 (inactive) | -0.0527 (inactive) | 0.249 (inactive) | 1.56 (inactive) | -0.0436 (inactive) | 0.187 (inactive) | -0.0251 (inactive) | 0.154 | 0.101
C=CCC(OC(C)=O)[C@@H]1[C@@H](N(Cc2cccc3ccccc23)C(=O)c2ccc(C)cc2)c2cc(OCCCO)ccc2N1C(=O)Cc1ccc(OC)cc1 (stereo not given in full) | 1.36 | -2.29 (inactive) | 0.641 (inactive) | -1.6 (inactive) | 0.0186 (inactive) | -1.25 (inactive) | 1.59 (inactive) | 1.98 (inactive) | -0.203 | -0.086
COC(=O)c1c(CC[C@@H](CO)NC(=O)N[C@@H](Cc2ccccc2)Cn2cc(C3(O)CCCCC3)nn2)oc(C(C)=O)c1C(=O)OC | -0.172 | -3.95 (inactive) | 1.37 (inactive) | -4.08 (inactive) | -0.452 (inactive) | -2.6 (inactive) | 1.05 (inactive) | 0.874 (inactive) | 0.428 | 0.0762
CC(C)C(O)C1C=CC2C(=O)N(c3ccccc3)C(=O)C2N1Nc1ccc(C#N)cc1 (stereo not given) | -1.45 | -2.14 (inactive) | -1.66 (inactive) | -1.02 (inactive) | 1.11 (inactive) | -0.0111 (inactive) | -0.718 (inactive) | 0.0323 (inactive) | -0.47 | 0.0073
Cc1ccc([C@H]2[C@H](C(=O)O)[C@H](Sc3ccccc3)[C@@H](C(C)C)N2S(=O)(=O)c2ccc(C)cc2)cc1 | -1.15 | -0.138 (inactive) | -0.498 (inactive) | 0.184 (inactive) | 0.0362 (inactive) | -0.528 (inactive) | -1.44 (inactive) | -0.292 (inactive) | -1.39 | 0.603
COC(=O)[C@@]1(Cc2ccccc2N=[N+]=[N-])COC(c2ccc(OCCCO)cc2)=N1 | -0.799 | -10.7 (active) | -1.43 (inactive) | 0.215 (inactive) | 0.907 (inactive) | 1.42 (inactive) | -0.993 (inactive) | -1.46 (inactive) | -0.496 | 0.0593
O=C(OCCF)C1=CCC(c2cccc(Cl)c2)O1 (stereo not given) | -0.185 | -2.59 (inactive) | 0.0509 (inactive) | -1.71 (inactive) | -0.212 (inactive) | -1.56 (inactive) | -0.18 (inactive) | 0.443 (inactive) | 0.122 | 0.0176
CC(C)C[C@@H]1NC(=O)[C@@H]2C[C@H](C(=O)NCCCCCC[N+](C)(C)C)[C@H](c3ccc(O)cc3)N2C1=O | -0.219 | 0.54 (inactive) | 0.181 (inactive) | 0.191 (inactive) | -0.282 (inactive) | 1.11 (inactive) | 0.487 (inactive) | 0.62 (inactive) | 0.0176 | -0.0056
O=C1OCCC=C[C@H]2OC34C=CCN(Cc5ccccc5)C(=O)[C@H]3N(CCCCCCO)C(=O)[C@@H]4C12 (stereo not given in full) | 1.83 | 0.0187 (inactive) | 0.654 (inactive) | 0.261 (inactive) | -0.208 (inactive) | 0.589 (inactive) | 0.759 (inactive) | 0.653 (inactive) | 0.183 | -0.0918
CCCCCN1CC=CC23O[C@@H]4C=CCOC(=O)[C@@H]4[C@H]2C(=O)N(CCCO)[C@@H]3C1=O (stereo not given in full) | 0.22 | -0.988 (inactive) | 0.806 (inactive) | -1.67 (inactive) | 0.0837 (inactive) | -0.0379 (inactive) | -0.625 (inactive) | 0.244 (inactive) | 0.217 | -0.0988
COC(=O)[C@@]1(Cc2ccc(F)cc2)[C@H]2c3cc(C(=O)N4CCCC4)n(Cc4cccc5ccccc45)c3C[C@H]2CN1C(=O)c1ccccc1 | -0.296 | 1.28 (inactive) | -1.53 (inactive) | -0.422 (inactive) | 0.784 (inactive) | 0.0161 (inactive) | -1.11 (inactive) | -0.974 (inactive) | -1.25 | 0.487
CC(C)C(=C=CC[C@@H](O)c1ccccc1OCCO)C[C@@H](O)c1ccccn1 | -0.347 | -1.09 (inactive) | 0.0716 (inactive) | -9.29 (active) | 0.142 (inactive) | -0.435 (inactive) | -0.749 (inactive) | -0.628 (inactive) | 0.221 | 0.0709
Cc1cc(C)c(C(O)C2C=CC3C(=O)N(C)C(=O)C3N2Nc2ccccc2)c(C)c1 (stereo not given) | -1.03 | -0.0657 (inactive) | -1.1 (inactive) | 0.0016 (inactive) | 0.944 (inactive) | -0.362 (inactive) | -0.709 (inactive) | -0.456 (inactive) | -1.46 | 0.372
CCOC(=O)[C@H]1C[C@H]2O[C@@]23C[C@H]1C(=O)N1CCCC1[C@@H]3O[Si](C)(C)C(C)(C)C (stereo not given in full) | -0.332 | -4.67 (inactive) | -0.88 (inactive) | -0.17 (inactive) | 0.367 (inactive) | -0.521 (inactive) | -0.205 (inactive) | -0.595 (inactive) | 0.0096 | -0.083
[N-]=[N+]=Nc1ccccc1[C@@H]1OC(c2ccc(OCCCO)cc2)=N[C@]1(CCS(=O)(=O)c1ccccc1)C(=O)N1CCOCC1 | -0.167 | 0.907 (inactive) | -0.638 (inactive) | 1.56 (inactive) | 0.507 (inactive) | 1.9 (inactive) | -0.311 (inactive) | 0.0945 (inactive) | -1.19 | 0.182
O=C(CS)NCCCCCCNC(=O)[C@H]1C[C@H]2C(=O)N3CCC[C@H]3C(=O)N2[C@H]1c1cccc(OCCO)c1 | -0.162 | 0.232 (inactive) | -0.837 (inactive) | -0.15 (inactive) | 0.0499 (inactive) | -0.656 (inactive) | -0.34 (inactive) | -0.596 (inactive) | -0.953 | 0.104
COc1ccc([Si](C)(C)[C@H]2[C@H](CCn3cc(CCO)nn3)O[C@@]3(C(=O)N(Cc4ccc(N5CCOC5=O)cc4)c4ccccc43)[C@@H]2C)cc1 | -0.909 | 0.93 (inactive) | -2.57 (inactive) | 0.604 (inactive) | 0.802 (inactive) | 1.22 (inactive) | 0.864 (inactive) | 0.562 (inactive) | -2.01 | 0.339
CC(C)c1ccc(NN2C(C(O)c3ccc(N(C)C)cc3)C=CC3C(=O)N(c4ccccc4)C(=O)C32)cc1 (stereo not given) | 0.0387 | 0.254 (inactive) | -0.683 (inactive) | 0.421 (inactive) | 0.53 (inactive) | 0.25 (inactive) | -0.172 (inactive) | 0.766 (inactive) | 0.203 | 0.391
C=CC[C@@]1(C(=O)O)N=C(c2ccc(OCCCO)cc2)O[C@@H]1c1ccccc1N=[N+]=[N-] | 0.0725 | -0.769 (inactive) | -0.702 (inactive) | 0.535 (inactive) | 0.976 (inactive) | 0.15 (inactive) | 0.236 (inactive) | -0.154 (inactive) | -0.0493 | -0.0559
CCC(CC)C(O)C1C=CC2C(=O)N(c3ccccc3)C(=O)C2N1Nc1ccc(C#N)cc1 (stereo not given) | -0.813 | -0.174 (inactive) | -0.253 (inactive) | -1.69 (inactive) | 1.55 (inactive) | -0.358 (inactive) | -0.698 (inactive) | 0.133 (inactive) | -0.308 | -0.101
Cc1cc(C)c(C(O)C2C=CC3C(=O)N(c4ccccc4)C(=O)C3N2Nc2ccc(C#N)cc2)c(C)c1 (stereo not given) | -0.833 | 0.011 (inactive) | 0.0952 (inactive) | 0.623 (inactive) | 1.26 (inactive) | 0.384 (inactive) | -0.232 (inactive) | -0.185 (inactive) | -0.451 | -0.253
